{
  "source": "the supplement of paper PMC9950053",
  "note": "Counter-ions that a name gives are not always drawn.",
  "data": [
    {"system": "Danio rerio larvae (5 dpf)", "experiment": "excitability (activity period 17 minus period 16, 1-s interval sound) minus DMSO control (percentage points); higher = more acoustic excitability than DMSO larvae", "conditions": "10 µM; exposure time: 3 h pre-incubation + 3 h imaging", "description": "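Wild-type 5 dpf zebrafish larvae (n=48 per drug, 96-well plates, 28.5 °C) were exposed to Tocris FDA-approved library compounds at 10 µM (0.1% DMSO) for 3 h before and 3 h during imaging. Images were taken every 6 s during visual and acoustic stimuli, and larvae were tracked with Z-LaP Tracker. Each measure is the treated-group mean minus the DMSO control mean (n=844), in percentage points. This mapping covers compounds with 5-character plate codes.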", "values": [
      {"compound": "COc1ccc(C(CN(C)C)C2(O)CCCCC2)cc1", "note": "(stereo unspecified) [Venlafaxine hydrochloride]", "excitability": 8.91}
    ]}
  ]
}
